From PubChem BioAssay
An excerpt weighted towards active compounds, which were near 21% of everything screened.
NS1 function inh = influenza NS1 inhibition; 270,000 tested, 0.4% active; AID 2326; Potency, µM (top dose mostly 46.1 µM), without a hit: top-dose activity, positive = more growth; calls by dose curve; further: potency means the concentration at half of the fitted maximal effect; actives are rising curves; nearly all actives have a fitted effect of over 50% in size
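In this qHTS, NS1 from influenza A is expressed in budding yeast, where it slows growth. Cells are switched from glucose to 2% galactose medium (pH 6.0, -URA), treated with compound, and growth recovery is read at OD600.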
CHX counter = counter-screen for Shiga toxin inhibitors: cycloheximide protein synthesis inhibition | max response, % | cell reporter, cycloheximide protein synthesis inhibition counterscreen | AID 2314 | 300,000 tested, 12% active; in the data active means max response mostly above about 13%, no sharp cut-off; inactive means mostly below about 14%; further: read at 38.3 µM for the half of the compounds with a filed dose; 0% is about no effect
Pf growth 48h = inhibits P. falciparum growth in the first generation, 48 h. P. falciparum luciferase growth in erythrocytes, 48 h. Potency, µM (series often up to 28.7 µM), inactives show at the highest dose activity change, negative = inhibition, hits mostly inhibitors. 310,000 tested, 5.9% active. AID 504832; further: potency means the concentration at half of the fitted maximal effect; on the % scale 0 is the no-effect control and ±100 the full control effect
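Cell-based growth assay: transgenic P. falciparum expressing firefly luciferase, cultured in red cells within RPMI 1640 containing 0.5% w/v Albumax, 24 mM bicarbonate and gentamycin. A drop in luciferase activity indicates inhibition.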
Shiga inhibitor = inhibitors of Shiga toxin in Vero cells | Vero cells, Shiga toxin protein synthesis inhibition reporter | inhibition, % at 38.7 µM | 290,000 tested, 9.2% active; in the data active means inhibition mostly above about 28%, no sharp cut-off; inactive means mostly below about 43%; further: 0% is about no effect
Pf growth 96h = P. falciparum growth inhibition at 96 hour, primary screen for plastid delayed-death inhibitors; Potency, µM (titrated, usually from 28.7 µM), for inactives: at the top dose activity change, negative = inhibition, most hits filed as inhibitors; P. falciparum luciferase reporter growth, 96 h; 320,000 tested, 6.9% active; AID 504834; further: potency means the concentration at half of the fitted maximal effect; on the % scale 0 is the no-effect control and ±100 the full control effect
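Two parasite generations (96 h, 37 C, 5% CO2) of compound exposure in infected erythrocytes (0.05% parasitemia, 2% hematocrit). Luciferase-reporter P. falciparum; decreased luminescence indicates inhibited growth, aimed at apicoplast-acting delayed death.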
Starred values were filed as active, the others as inactive; ? = inconclusive; / = no result shown; [ ] = remark or other dose. Unless noted, the call rests on the fitted dose curve; in most records, active means well fitted inhibition curve with a large enough effect; inconclusive means small, poorly fitted or top-dose-only effect, or another doubt; inactive means no such curve, though single readings can be large or run the other way.

SMILES	NS1 function inh	CHX counter	Pf growth 48h	Shiga inhibitor	Pf growth 96h
CC/C(=N\NC(=S)Nc1cc(C)ccc1C)c1ccc(OC(F)F)cc1	-18%	1	?	-6	?
O=C(CN1C(=O)NC(Cc2c[nH]c3ccccc23)C1=O)NCC(F)(F)F (stereo not given)	6%	-9	0%	-15	5%
CCCN1Cc2cccc(C(=O)Nc3ccc(C)cc3)c2C1=O	-2%	-2	/	12	70%
Cc1ccc(S(=O)(=O)NC(=O)N(CCC#N)Cc2ccccc2)cc1	3%	-1	1%	-4	27%
Cc1c(C(=O)N2CCC3(CC2)OCCO3)oc2ccc(S(=O)(=O)N3CCOCC3)cc12	-15%	-2	-16%	-14	?
O=C(N/N=C1\C2CN3CCN(C2)CC1(c1ccccc1)C3)c1ccc(F)cc1	17%	23*	-7%	0	1%
O=C(NCC(=O)N1CCCC1)c1ccccc1F	4%	20	58%	53*	89%
O=C(O)CN1C(=O)CSC1=S	5%	-1	33%	30	31%
O=C(c1ccc2c(c1)OCO2)N1CCC2(CC1)Oc1ccc(Cl)cc1C(=O)C21CC(c2cccnc2)=NO1 (stereo not given)	12%	-1	12µM*	-4	13µM*
Nc1nonc1-n1nnc(C(=O)N/N=C/c2ccc(OCc3ccccc3F)cc2)c1CNc1ccccc1	-24%	17*	1%	18	-23%
CC(OC(=O)c1nc(-c2ccccc2)n(-c2ccccc2)n1)C(=O)Nc1cc(Cl)cc(Cl)c1 (stereo not given)	?	-4	32%	-9	91%
N/C(=N\OC(=O)c1ccccc1[N+](=O)[O-])c1cccnc1	7%	35*	71%	55*	57%
CCN1CCN(CCC(=O)Nc2cccc(C)c2)CC1	-8%	-1	5%	-7	-3%
COc1ccccc1CCc1nnc(CCC(=O)N(C)Cc2ccncc2C)o1	1%	-1	-12%	8	19%
O=C(COC(=O)c1cc(S(=O)(=O)N2CCOCC2)c(Cl)cc1Cl)NC1CC1	/	/	5%	/	?
CC1(C)Cc2c(cnn2-c2ccc(F)cc2)C(NC(=O)CCN2CCCC2=O)C1 (stereo not given)	-3%	30*	2%	47*	?
C=CCNC(=O)[C@H]1N2C(=O)c3ccccc3C2SC1(C)C (stereo not given in full)	3%	0	13%	35	13%
O=C(N/N=C1\CCc2ccccc21)c1ccncc1	-3%	46*	129%	56*	67%
CCOC(=O)c1sc(NC(=O)CSC(=S)N2CCN(C)CC2)nc1C	3%	8	8.3µM*	26	?
Cc1ccc(S(=O)(=O)N2CCCN(S(=O)(=O)c3ccc4ccccc4c3)CC2)cc1	10%	-1	?	8	10µM*
Fc1ccccc1CCNc1c2c(nc3ncnn13)CCCC2	1%	-3	-12%	-2	-15%
CC(=O)N1c2ccc(S(=O)(=O)N3CCC(C(=O)NCc4ccccc4)CC3)cc2CC1C (stereo not given)	-7%	-4	?	-11	-23%
CN(C)c1ncnc2c1ncn2C1OC(CO)C(O)C1O (stereo not given)	11%	-3	-18%	-8	/
CCCc1nnc(NC(=O)c2cc3ccccc3o2)s1	-20%	13*	110%	41	21%
COc1cc2c(cc1OC)C(c1ccccc1C(F)(F)F)CC(=O)N2 (stereo not given)	?	1	?	8	?
SMILES	NS1 function inh	CHX counter	Pf growth 48h	Shiga inhibitor	Pf growth 96h
COc1ccc([C@@H](C)NC(=O)CCc2nnc(-c3cc(C)on3)o2)cc1	0%	2	19%	-7	2.9µM*
COc1cc(C(=O)OCC(=O)Nc2sccc2C(N)=O)cc(OC)c1OC	/	10	-10%	9	9%
COc1ccc(-c2cnc(N)nc2-c2ccc(OCc3ccccc3)cc2O)cc1	6%	-2	?	-6	15µM*
C/C(=N\NC(=O)c1ccc(N)cc1)C1CC1	5%	40*	8%	39*	27%
Cc1cccc(OCc2nc(C#N)c(NCc3ccc4c(c3)OCO4)o2)c1	-125%	42*	/	56	-6%
CC(C)CCNC(=O)NC(=O)COC(=O)c1cc(S(=O)(=O)N2CCOCC2)ccc1N1CCCCC1	-3%	3	9.3µM*	-10	/
O=C(CSc1nnc(-c2ccccc2)c(-c2ccccc2)n1)NCc1ccco1	-8%	13	10µM*	0	-24%
COc1cc(OC)c2c(-c3ccccc3)cc(=O)oc2c1C(CC(=O)N1CCCC1)c1ccc(N(C)C)cc1 (stereo not given)	/	10	/	-10	/
CCCc1cc(C(=O)Nc2ccc(OC)cc2[N+](=O)[O-])cs1	-2%	28*	36%	60	?
COc1ccc(NC(C)=O)cc1S(=O)(=O)N1CCN(C(=O)c2ccccc2F)CC1	4%	-2	2.1µM*	-3	?
CCOc1cc(/C=N/OC(C)=O)ccc1OCc1ccccc1	-5%	12*	27%	18	10µM*
CCCC(=O)N1CCN(c2ccc(NC(=O)c3ccco3)cc2)CC1	-12%	8	36%	11	/
CCNC(=S)N/N=C(\C)c1cc2ccccc2o1	3%	18*	?	10	?
CC(C)(C)NC(=O)Nc1ccccc1C(N)=O	-3%	-1	0%	-3	?
CCCN1C2CCCC1CC(NC(=O)Nc1cccc(C(C)=O)c1)C2 (stereo not given)	-1%	-2	?	-11	?
CC(C)(C)NC(=O)C(c1ccco1)N(C(=O)Cn1nnc(-c2ccc(F)cc2)n1)c1cccc(F)c1 (stereo not given)	-33%	-4	?	10	-3%[5.75 µM]
Cc1cc(C)n(-c2nc3ccccc3c(=O)n2OCC(=O)OCc2ccccc2)n1	-86%	15*	1.5µM*	36	?
CCOc1cc(C(=O)N2CCOCC2)ccc1OCc1ccccc1	-3%	12	-4%	-41	-22%
Cc1ccc(C(=O)Nc2cccc(NC(=O)c3ccc(C)o3)n2)o1	-46%	6	28%	15	?
N/C(=N\OC(=O)c1ccncc1)c1cccc([N+](=O)[O-])c1	-8%	27*	72%	/	-16%
COc1ccc(OCC(=O)N/N=C(\C)c2ccc(OC)cc2)cc1	/	20	4%	-3	-18%
